Measured values taken from article PMC7862700, “An all-to-all approach to the identification of sequence-specific readers for epigenetic DNA modifications on cytosine”.

How the values were obtained:
Assay in all cases: DAPPL (digital affinity profiling via proximity ligation, sequencing); 10 mM Tris-HCl pH 7.5, 50 mM NaCl, 1 mM DTT, 4% glycerol, room temperature, 30 min; GST-TFs on glutathione beads, 16-mer random dsDNA library, 0.1% formaldehyde crosslink after washing; high values mean tight binding
Conditions in all cases: protein: recombinant; tags: N-terminal GST; dsDNA, one strand shown
[1] = biological target: ETV5 (Homo sapiens, UniProt P41161 1-510)
Procedure, shortened: (§1)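 Human transcription factors carrying a GST fusion were produced in yeast, bound to glutathione beads, tagged with DNA barcodes and pooled together with a tag-only sample. Each pool was held with 200 nmole of a random double-stranded 16-mer DNA library in Tris/NaCl/DTT/glycerol buffer for 30 min at room temperature, then washed, crosslinked in 0.1% formaldehyde, proximity-ligated with BsaI/T4 ligase (1 h, 37 °C), PCR-amplified and sequenced on an Illumina NextSeq500. Binding signal is the read frequency of each hexamer for a given factor divided by its frequency in the tag-only sample.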

[2] = biological target: T1, SPIC (Homo sapiens, UniProt Q8N5J4 1-248)
T1 sequence: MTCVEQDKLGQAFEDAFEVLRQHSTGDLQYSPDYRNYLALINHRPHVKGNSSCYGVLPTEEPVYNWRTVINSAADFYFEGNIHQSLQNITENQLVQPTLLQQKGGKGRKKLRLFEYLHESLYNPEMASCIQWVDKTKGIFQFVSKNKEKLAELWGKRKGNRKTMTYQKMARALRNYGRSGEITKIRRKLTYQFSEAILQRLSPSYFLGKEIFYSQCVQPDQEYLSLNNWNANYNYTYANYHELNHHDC
Procedure, shortened: as §1

[3] = biological target: ELF4 (Homo sapiens, UniProt Q99607 1-663)
Procedure, shortened: as §1

[4] = biological target: ETV1 (Homo sapiens, UniProt P50549 1-477)
Procedure, shortened: as §1

[5] = biological target: T2, ERF (Homo sapiens, UniProt P50548 1-548)
T2 sequence: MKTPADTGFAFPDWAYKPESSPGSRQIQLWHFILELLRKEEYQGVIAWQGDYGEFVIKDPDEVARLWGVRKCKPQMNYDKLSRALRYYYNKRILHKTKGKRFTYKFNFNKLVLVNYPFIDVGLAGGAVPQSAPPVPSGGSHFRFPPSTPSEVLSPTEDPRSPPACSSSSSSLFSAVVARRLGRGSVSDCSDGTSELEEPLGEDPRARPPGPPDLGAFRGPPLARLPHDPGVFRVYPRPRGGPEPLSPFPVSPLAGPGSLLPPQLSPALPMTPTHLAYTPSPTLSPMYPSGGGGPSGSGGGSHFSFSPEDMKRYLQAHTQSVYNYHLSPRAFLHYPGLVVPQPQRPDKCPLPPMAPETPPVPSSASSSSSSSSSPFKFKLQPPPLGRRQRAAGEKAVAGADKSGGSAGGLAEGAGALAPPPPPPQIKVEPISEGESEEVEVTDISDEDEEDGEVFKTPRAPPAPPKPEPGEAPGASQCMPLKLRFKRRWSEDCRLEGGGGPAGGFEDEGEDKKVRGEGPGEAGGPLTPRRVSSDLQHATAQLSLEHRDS
Procedure, shortened: as §1

[6] = biological target: T3, ETV3L (Homo sapiens, UniProt Q6ZN32 1-361)
T3 sequence: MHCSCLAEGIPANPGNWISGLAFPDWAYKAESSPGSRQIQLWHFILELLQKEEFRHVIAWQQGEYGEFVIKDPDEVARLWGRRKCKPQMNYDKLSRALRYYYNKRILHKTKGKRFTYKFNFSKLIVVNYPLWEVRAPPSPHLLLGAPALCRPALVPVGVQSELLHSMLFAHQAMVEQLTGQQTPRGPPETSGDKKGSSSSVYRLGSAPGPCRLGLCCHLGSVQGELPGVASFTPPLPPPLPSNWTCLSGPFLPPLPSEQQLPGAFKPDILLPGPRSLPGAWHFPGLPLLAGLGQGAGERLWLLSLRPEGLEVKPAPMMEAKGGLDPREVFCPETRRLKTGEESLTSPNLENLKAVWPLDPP
Procedure, shortened: as §1

[7] = biological target: T4, ETS2 (Homo sapiens, UniProt P15036 1-469)
T4 sequence: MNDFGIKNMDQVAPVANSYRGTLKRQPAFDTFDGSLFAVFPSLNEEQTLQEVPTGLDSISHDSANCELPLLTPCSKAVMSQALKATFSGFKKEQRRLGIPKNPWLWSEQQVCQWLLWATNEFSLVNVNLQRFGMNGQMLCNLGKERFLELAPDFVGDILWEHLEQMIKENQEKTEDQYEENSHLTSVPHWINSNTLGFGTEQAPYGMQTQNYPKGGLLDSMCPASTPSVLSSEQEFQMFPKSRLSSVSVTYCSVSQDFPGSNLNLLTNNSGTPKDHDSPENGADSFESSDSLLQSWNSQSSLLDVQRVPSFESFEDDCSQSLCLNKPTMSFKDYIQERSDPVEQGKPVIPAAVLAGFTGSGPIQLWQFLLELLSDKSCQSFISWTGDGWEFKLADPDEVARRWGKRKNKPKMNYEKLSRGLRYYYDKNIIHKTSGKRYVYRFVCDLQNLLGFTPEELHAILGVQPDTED
Procedure, shortened: as §1

[8] = biological target: T5, SPDEF (Homo sapiens, UniProt O95238 1-335)
T5 sequence: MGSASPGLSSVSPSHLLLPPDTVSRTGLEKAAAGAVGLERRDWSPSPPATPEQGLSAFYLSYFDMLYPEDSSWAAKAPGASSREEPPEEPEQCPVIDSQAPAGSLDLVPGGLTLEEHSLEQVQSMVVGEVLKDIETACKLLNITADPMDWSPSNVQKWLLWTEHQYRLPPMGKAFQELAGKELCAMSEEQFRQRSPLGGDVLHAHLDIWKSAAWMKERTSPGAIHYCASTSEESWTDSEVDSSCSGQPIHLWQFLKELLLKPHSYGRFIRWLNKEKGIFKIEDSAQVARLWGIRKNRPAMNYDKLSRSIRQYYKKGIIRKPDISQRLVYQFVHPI
Procedure, shortened: as §1

[9] = biological target: T6, ETV3 (Homo sapiens, UniProt P41162-2 1-143)
T6 sequence: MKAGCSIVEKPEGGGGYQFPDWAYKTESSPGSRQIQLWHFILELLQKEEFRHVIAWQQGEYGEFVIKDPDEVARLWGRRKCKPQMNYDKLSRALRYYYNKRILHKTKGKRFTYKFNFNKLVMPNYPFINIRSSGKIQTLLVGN
Procedure, shortened: as §1

[10] = biological target: ETV6 (Homo sapiens, UniProt P41212 1-452)
Procedure, shortened: as §1

ETV1, sequence (P50549 whole entry): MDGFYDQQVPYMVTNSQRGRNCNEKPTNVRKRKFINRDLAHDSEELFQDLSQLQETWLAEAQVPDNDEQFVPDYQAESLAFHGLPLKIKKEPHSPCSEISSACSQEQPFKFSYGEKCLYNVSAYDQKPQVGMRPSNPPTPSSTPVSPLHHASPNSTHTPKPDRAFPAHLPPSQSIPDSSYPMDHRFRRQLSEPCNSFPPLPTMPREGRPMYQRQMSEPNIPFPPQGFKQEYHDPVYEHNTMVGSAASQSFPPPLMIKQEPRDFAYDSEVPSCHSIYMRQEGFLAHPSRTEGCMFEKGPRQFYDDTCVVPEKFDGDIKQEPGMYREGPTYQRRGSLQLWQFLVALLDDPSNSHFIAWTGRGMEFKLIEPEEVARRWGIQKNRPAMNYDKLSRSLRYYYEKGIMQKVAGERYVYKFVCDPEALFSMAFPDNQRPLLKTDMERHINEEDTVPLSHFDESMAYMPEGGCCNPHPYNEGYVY
ETV6, sequence (P41212 whole entry): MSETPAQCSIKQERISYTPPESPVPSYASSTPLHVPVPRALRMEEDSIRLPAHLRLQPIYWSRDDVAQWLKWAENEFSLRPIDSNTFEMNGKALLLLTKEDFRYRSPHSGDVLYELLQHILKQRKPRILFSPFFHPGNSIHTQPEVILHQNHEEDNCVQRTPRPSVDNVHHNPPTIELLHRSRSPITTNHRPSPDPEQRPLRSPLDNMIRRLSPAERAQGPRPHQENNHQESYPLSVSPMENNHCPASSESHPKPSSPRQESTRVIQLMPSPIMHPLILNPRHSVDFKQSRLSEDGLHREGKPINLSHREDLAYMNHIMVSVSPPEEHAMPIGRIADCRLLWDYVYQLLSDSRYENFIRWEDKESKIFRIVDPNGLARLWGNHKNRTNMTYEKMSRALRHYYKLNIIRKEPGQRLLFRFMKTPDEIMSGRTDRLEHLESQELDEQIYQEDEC
ELF4, sequence (Q99607 whole entry): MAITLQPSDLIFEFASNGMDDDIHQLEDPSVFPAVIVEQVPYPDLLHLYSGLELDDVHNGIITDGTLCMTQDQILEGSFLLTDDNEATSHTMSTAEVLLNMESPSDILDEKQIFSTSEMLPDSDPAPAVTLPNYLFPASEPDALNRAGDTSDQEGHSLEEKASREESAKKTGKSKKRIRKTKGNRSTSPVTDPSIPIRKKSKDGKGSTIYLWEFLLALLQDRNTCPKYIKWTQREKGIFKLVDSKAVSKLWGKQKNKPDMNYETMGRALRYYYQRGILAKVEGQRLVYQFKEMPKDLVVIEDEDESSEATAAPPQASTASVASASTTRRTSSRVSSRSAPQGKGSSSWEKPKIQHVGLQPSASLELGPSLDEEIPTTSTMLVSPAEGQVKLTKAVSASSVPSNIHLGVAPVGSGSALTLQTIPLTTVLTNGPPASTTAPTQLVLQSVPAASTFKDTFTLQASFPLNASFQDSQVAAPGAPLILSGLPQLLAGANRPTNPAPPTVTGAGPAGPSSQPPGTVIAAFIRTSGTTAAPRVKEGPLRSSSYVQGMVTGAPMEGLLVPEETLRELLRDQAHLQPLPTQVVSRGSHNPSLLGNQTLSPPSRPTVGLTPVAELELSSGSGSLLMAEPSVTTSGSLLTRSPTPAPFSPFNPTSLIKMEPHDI
ETV5, sequence (P41161 whole entry, the tested form may be a part): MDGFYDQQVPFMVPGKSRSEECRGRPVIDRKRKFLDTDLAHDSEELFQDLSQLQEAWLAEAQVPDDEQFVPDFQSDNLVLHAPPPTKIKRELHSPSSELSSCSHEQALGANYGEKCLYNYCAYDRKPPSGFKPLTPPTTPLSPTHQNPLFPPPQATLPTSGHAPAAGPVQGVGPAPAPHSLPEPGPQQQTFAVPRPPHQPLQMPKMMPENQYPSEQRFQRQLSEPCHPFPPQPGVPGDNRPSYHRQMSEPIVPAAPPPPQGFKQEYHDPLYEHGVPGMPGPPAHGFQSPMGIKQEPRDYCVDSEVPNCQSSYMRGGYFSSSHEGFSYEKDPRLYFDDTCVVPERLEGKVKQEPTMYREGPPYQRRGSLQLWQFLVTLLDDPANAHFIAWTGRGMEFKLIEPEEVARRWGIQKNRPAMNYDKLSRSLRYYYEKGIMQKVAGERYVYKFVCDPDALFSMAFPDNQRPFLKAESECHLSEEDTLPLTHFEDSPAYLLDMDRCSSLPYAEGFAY

**Q.** Which results are given for CGATGT?
**A.** binding signal [1]: 1.1 fold enrichment (6-mer frequency, TF over GST control); binding signal [2]: 1.07 fold enrichment (6-mer frequency, TF over GST control); binding signal [3]: 1.04 fold enrichment (6-mer frequency, TF over GST control); binding signal [4]: 1.1 fold enrichment (6-mer frequency, TF over GST control); binding signal [5]: 1.16 fold enrichment (6-mer frequency, TF over GST control); binding signal [6]: 1.09 fold enrichment (6-mer frequency, TF over GST control); binding signal [7]: 1.12 fold enrichment (6-mer frequency, TF over GST control); binding signal [8]: 1.12 fold enrichment (6-mer frequency, TF over GST control); binding signal [9]: 1.19 fold enrichment (6-mer frequency, TF over GST control); binding signal [10]: 1.03 fold enrichment (6-mer frequency, TF over GST control)
